Screening results (PubChem BioAssay)
Sampled rows, rich in hits. Any-hit rate of the full collection: about 19%.
HT1080NT lethal = qHTS for induction of synthetic lethality in tumor cells producing 2HG: qHTS for the HT-1080-NT fibrosarcoma cell line | HT-1080-NT fibrosarcoma viability, CellTiter-Glo ATP luminescence, 48 h | Potency, µM (doses to about 46.1 µM), most hits filed as cytotoxic | actives 1.6% (n = 360,000) | AID 686970, 2013;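 also: NT is the 2HG producing partner of a matched IDH1 knockdown line; nearly all actives have a fitted effect of over 55% in size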
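A 48-hour cytotoxicity screen used HT-1080-NT cells plated 2 hours before compound delivery. ATP-based CellTiter-Glo luminescence measured viability, normalized to DMSO and no-cell controls.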
DT40 TDP1 no CPT = qHTS for Inhibitors of human tyrosyl-DNA phosphodiesterase 1 (TDP1): qHTS in cells in absence of CPT. AID 686978, 2013. actives 15% (n = 420,000). Potency, µM (highest dose often 46.2 µM), hits mostly inhibitors. DT40 Tdp1-/- hTDP1 cells, no CPT, ATP luminescence, 48 h; also: nearly all actives have a fitted effect of over 55% in size
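Camptothecin absent (DMSO only). Human TDP1-complemented DT40 knockout cells, 400 cells/well, 37 °C for minimum 48 hr; ATP measured via CellTiter-Glo, 30 min dark incubation, luminescence.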
HT1080 IDH1KD tx = qHTS for induction of synthetic lethality in tumor cells producing 2HG: qHTS for the HT-1080-IDH1KD cell line; HT-1080 IDH1 knockdown viability, ATP luminescence, 48 h; Potency, µM (titrated, usually from 46.1 µM), hits mostly cytotoxic; actives 2% (n = 360,000); AID 686971, 2013
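% activity derives from luminescence (CellTiter-Glo), normalised to DMSO and no-cell wells. HT-1080-IDH1KD cells, 750/well, had 48 h compound exposure at 37 °C.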
ELG1 DNA repair = qHTS screen for small molecules that inhibit ELG1-dependent DNA repair in human embryonic kidney (HEK293T) cells expressing luciferase-tagged ELG1; Potency, µM (highest dose often 46.1 µM), hits mostly inhibitors; HEK293T ELG1-luciferase reporter, luminescence, 16 h; DNA damage induced by 5-fluorouridine; actives 2.3% (n = 330,000); AID 504467, 2011; also: nearly all actives have a fitted effect of over 55% in size
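Overnight (16 hr) co-exposure of 2,000 cells/well to 5-fluorouridine and compound at 37 °C preceded detection. Luciferase was quantified via ONE-Glo luminescence; loss of signal denotes inhibition.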
DT40 TDP1 CPT = qHTS for Inhibitors of human tyrosyl-DNA phosphodiesterase 1 (TDP1): qHTS in cells in presence of CPT | chicken DT40 Tdp1-/-;hTDP1 cells + 20 nM CPT, ATP luminescence, 48 h | Potency, µM (doses to about 46.2 µM), usual class: inhibitors | actives 12% (n = 420,000) | AID 686979, 2013; also: nearly all actives have a fitted effect of over 55% in size
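Cell growth measured by CellTiter-Glo luminescence after a minimum 48 h, 37 C compound exposure with 20 nM CPT in Tdp1-knockout DT40 cells stably expressing hTDP1, seeded 400/well; qHTS titration format.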
IL-1B inflam inh = qHTS for Inhibitors of Inflammasome Signaling: IL-1-beta AlphaLISA Primary Screen | AID 743279, 2014 | THP-1 LPS/ATP IL-1B secretion, AlphaLISA, 16 h; active compounds read low | actives 4.7% (n = 360,000) | activity change, % at 57.5 µM; in the data active = activity change below about -50%; inconclusive = mostly about -30% to -49%
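Secreted IL-1B measured by AlphaLISA bead assay after 16 h compound exposure of THP-1 cells; compounds (final up to 57.5 uM) added 1 h before LPS (250 ng/mL) and ATP (1.25 mM) stimulation; lower signal means less secretion.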
Of the large screens only hits and unclear results are named; the others gave an inactive call. Unless noted, calls follow the shape of the dose curve; as a rule, active = well fitted curve in the direction sought with a large enough effect; inconclusive = small, poorly fitted or top-dose-only effect, or another doubt; inactive = no such curve, though single readings can be large; an effect the other way counts as inactive or inconclusive.

O=C(Nc1nc(-c2ccc(S(=O)(=O)N3CCOCC3)cc2)cs1)c1ccccc1	HT1080NT lethal inconclusive, DT40 TDP1 no CPT 11.6µM, ELG1 DNA repair 12.6µM, DT40 TDP1 CPT inconclusive, IL-1B inflam inh inconclusive
Cc1ncc2c(c1CNS(=O)(=O)N(C)C)CCN(C(=O)/C=C/c1ccccc1)C2	none (no result: HT1080NT lethal, HT1080 IDH1KD tx, ELG1 DNA repair, IL-1B inflam inh)
CN1CCN(CCC(=O)N2c3ccccc3Sc3ccc(C(F)(F)F)cc32)CC1	DT40 TDP1 no CPT inconclusive, DT40 TDP1 CPT inconclusive, IL-1B inflam inh inconclusive
Cc1ccc(C(O)CN2C3=NCCN3c3ccccc32)cc1 (stereo unspecified)	DT40 TDP1 no CPT 16µM, DT40 TDP1 CPT 23µM
CCOC(=O)c1cc2sccc2n1CC(=O)N1CCc2ccccc21	DT40 TDP1 no CPT 12µM, HT1080 IDH1KD tx inconclusive, DT40 TDP1 CPT 4.6µM
Cc1cc(C)n(-c2ccc(S(=O)(=O)N3CCCC3)cc2[N+](=O)[O-])n1	none
CN1CSC2=C(C#N)C(c3cccc(OCc4ccccc4)c3)CC(=O)N2C1 (stereo unspecified)	HT1080NT lethal inconclusive, DT40 TDP1 no CPT inconclusive, DT40 TDP1 CPT 21µM
COc1ccc(NC(=O)c2c(-c3c(Cl)cccc3Cl)noc2C)c(OC)c1	DT40 TDP1 no CPT inconclusive, ELG1 DNA repair 23µM, DT40 TDP1 CPT inconclusive, IL-1B inflam inh inconclusive
CCOc1ccc(Nc2nc(Cc3nnc(SCC(=O)NCc4ccco4)n3CC)cs2)cc1	DT40 TDP1 no CPT 13µM, DT40 TDP1 CPT 13µM
O=c1c2cc3c(cc2[nH]c(=S)n1C1CCN(Cc2ccccc2)CC1)OCO3	DT40 TDP1 no CPT inconclusive, DT40 TDP1 CPT 25.9µM
CCOc1ccc(Cn2c(=O)sc3ccccc32)cc1OC	DT40 TDP1 no CPT inconclusive, ELG1 DNA repair inconclusive, DT40 TDP1 CPT inconclusive
CCc1nc2c(OCc3ccc(OC(F)F)cc3)cccn2c1N(C)C(=O)c1ccco1	DT40 TDP1 no CPT inconclusive, DT40 TDP1 CPT inconclusive (no result: ELG1 DNA repair)
COc1ccc(-n2ccc3ccccc32)cc1	none
O=C(Nc1ccc(N2CCCCC2)c(Cl)c1)c1ccc2c(c1)OCCO2	HT1080NT lethal inconclusive, DT40 TDP1 no CPT 21µM, HT1080 IDH1KD tx inconclusive, DT40 TDP1 CPT inconclusive
CCOc1ccccc1NC(=S)Nc1ccccc1F	none
COc1ccccc1NC(=O)Nc1ccc(Cc2ccncc2)cc1	ELG1 DNA repair inconclusive, IL-1B inflam inh -87
CCN(CC)/C(Sc1ccccc1)=C(\C(Cl)=C(Cl)Cl)[N+](=O)[O-]	DT40 TDP1 no CPT inconclusive, DT40 TDP1 CPT inconclusive, IL-1B inflam inh -89
CCN1C(=O)/C(=C/c2cn(-c3ccccc3)nc2-c2cccnc2)SC1=S	none (no result: ELG1 DNA repair)
Cc1nc2ccc(C(=O)N3c4ccccc4CC3C)cc2s1 (stereo unspecified)	HT1080NT lethal inconclusive, DT40 TDP1 no CPT inconclusive, HT1080 IDH1KD tx 18µM, DT40 TDP1 CPT 23µM
COCCn1c(C)cc(O)c(C(c2ccccc2Cl)N2CCN(c3ccccc3)CC2)c1=O (stereo unspecified)	none (no result: HT1080NT lethal, HT1080 IDH1KD tx, ELG1 DNA repair, IL-1B inflam inh)
COc1ccc(OC)c(CCNC(=O)CS(=O)(=O)Cc2nc(-c3ccccc3Cl)oc2C)c1	DT40 TDP1 no CPT inconclusive, ELG1 DNA repair 21µM, DT40 TDP1 CPT inconclusive, IL-1B inflam inh -52
CCOCCCNC(=O)C(c1ccc(OC)cc1)N(Cc1cccs1)C(=O)c1ccc(NC(C)=O)cc1 (stereo unspecified)	DT40 TDP1 no CPT 12µM, DT40 TDP1 CPT 8.2µM (no result: HT1080NT lethal, HT1080 IDH1KD tx, ELG1 DNA repair, IL-1B inflam inh)
CCC(c1nnc(SCC(=O)NC2CCCCC2)n1Cc1ccccc1)N(C)C (stereo unspecified)	none
CN(C)C(=S)Nc1ccc2c(c1)OCCO2	none
Cc1onc(-c2c(F)cccc2Cl)c1C(=O)OCn1nnc2ccccc2c1=O	DT40 TDP1 no CPT 23µM, ELG1 DNA repair inconclusive, DT40 TDP1 CPT inconclusive
O=C(Nc1cccc(-c2ccc(N3CCOCC3)nn2)c1)c1cccc(Cl)c1	DT40 TDP1 no CPT 21µM (no result: ELG1 DNA repair)
Cc1cccc(Nc2nnc(SCc3cc(=O)n4cc(C)ccc4n3)s2)c1	DT40 TDP1 no CPT 23µM, ELG1 DNA repair inconclusive, DT40 TDP1 CPT 23µM
CCOc1ccccc1NC(=O)Cn1c(=O)n(CCCC(=O)NCCc2ccc(C)cc2)c(=O)c2ccccc21	none (no result: HT1080NT lethal, HT1080 IDH1KD tx, ELG1 DNA repair, IL-1B inflam inh)
O=C(CN1CCCCC1)Nc1nc(-c2ccccc2)cs1	DT40 TDP1 no CPT inconclusive, ELG1 DNA repair inconclusive
C[C@@H]1CN([C@@H](C)CO)C(=O)CCCn2cc(nn2)CO[C@H]1CN(C)S(=O)(=O)c1ccc(-c2ccccc2)cc1	DT40 TDP1 no CPT 6.5µM, DT40 TDP1 CPT 9.2µM (no result: ELG1 DNA repair)
COc1ccc(CCNC(=O)c2cccc(NC(=O)CC3SC(N4CCCCC4)=NC3=O)c2)cc1OC (stereo unspecified)	DT40 TDP1 no CPT inconclusive, ELG1 DNA repair inconclusive, DT40 TDP1 CPT inconclusive
COc1ccc(Cc2c(-c3cccc(Cl)c3)nc3c(C)cc(Br)cn23)c(C)c1	HT1080NT lethal 21µM, DT40 TDP1 no CPT 2.6µM, HT1080 IDH1KD tx 23µM, DT40 TDP1 CPT 2.6µM, IL-1B inflam inh inconclusive (no result: ELG1 DNA repair)
COc1ccc(N2CCN(C(c3ccccc3OC)c3nnnn3C3CCCC3)CC2)cc1 (stereo unspecified)	DT40 TDP1 no CPT 21µM, DT40 TDP1 CPT 23µM, IL-1B inflam inh inconclusive
COc1ccc(/C=C2/SC(=S)N(Cc3ccccc3)C2=O)cc1O	HT1080 IDH1KD tx inconclusive, ELG1 DNA repair inconclusive, IL-1B inflam inh inconclusive
Cc1ccc(C(=O)NCCN2C3=NC[C@H](C(C)C)N3C[C@H]2Cc2ccc(O)cc2)cc1Br	DT40 TDP1 no CPT 10µM, DT40 TDP1 CPT 5.2µM
COc1cccc2c1OC1(N3CCOCC3)CCCCC1C2C[N+](=O)[O-] (stereo unspecified)	DT40 TDP1 no CPT inconclusive (no result: ELG1 DNA repair)
